Experimental data published in PubChem BioAssay (Tox21).
Results filed as inconclusive are left out. Where a call stands in place of a potency, no number is given. Active and inactive are the calls of the source. Calls follow the shape of the dose curve; as a rule, active = well fitted inhibition curve with a large enough effect in the repeat runs; inconclusive = weak or mixed curves; inactive = no such curve, though single readings can be large or run the other way.

What follows are compounds tested against Estrogen receptor (Homo sapiens) (UniProt P03372) (assay: qHTS assay to identify small molecule antagonists of the estrogen receptor alpha (ER-alpha) signaling pathway using the BG1 cell line in the presence of 0.1 nM 17-beta-estradiol (AID 1259244; also: nearly all actives have a fitted effect of over 50% in size)). Details: VM7Luc4E2 (BG1) ERE-luciferase, antagonist mode, 0.1 nM E2, 22 h; series mostly up to 92.4 µM.
Estrogen receptor (Homo sapiens), sequence (P03372 whole entry, looked up): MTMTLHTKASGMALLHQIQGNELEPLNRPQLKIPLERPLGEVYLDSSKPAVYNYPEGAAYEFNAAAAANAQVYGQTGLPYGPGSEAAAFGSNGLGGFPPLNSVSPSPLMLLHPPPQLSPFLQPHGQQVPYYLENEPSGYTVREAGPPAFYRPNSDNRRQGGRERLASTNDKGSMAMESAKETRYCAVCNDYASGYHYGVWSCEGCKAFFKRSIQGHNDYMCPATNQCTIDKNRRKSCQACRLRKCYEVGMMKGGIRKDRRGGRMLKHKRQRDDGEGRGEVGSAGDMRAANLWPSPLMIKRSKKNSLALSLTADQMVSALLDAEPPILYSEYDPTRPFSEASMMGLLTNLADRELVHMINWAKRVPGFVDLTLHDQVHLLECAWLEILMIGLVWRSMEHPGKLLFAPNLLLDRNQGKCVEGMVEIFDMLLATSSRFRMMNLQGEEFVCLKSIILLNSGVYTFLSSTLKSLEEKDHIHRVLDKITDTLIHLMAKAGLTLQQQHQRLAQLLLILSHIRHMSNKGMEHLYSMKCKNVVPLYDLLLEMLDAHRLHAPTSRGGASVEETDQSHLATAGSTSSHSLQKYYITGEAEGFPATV
Description: National Center for Advancing Translational Sciences [NCATS]
NIH Chemical Genomics Center [NCGC]
U.S. Environmental Protection Agency [EPA]
National Institutes of Environmental Health Sciences [NIEHS]
National Toxicology Program [NTP]
U.S. Food and Drug Administration [FDA]
Estrogen receptor (ER), a member of the nuclear hormone receptor plays an important role in development, metabolic homeostasis and reproduction. Two subtypes of ER, ER-alpha and ER-beta, have similar expression patterns with some uniqueness in both types. Endocrine disrupting chemicals (EDCs) and their interactions with steroid hormone receptors like ER causes disruption of normal endocrine function. Therefore, it is important to understand the effect of environmental chemicals in ER signaling pathway. For identifying ER antagonists, VM7Luc4E2 cell line was used to screen against Tox21 compound libraries.
VM7Luc4E2 cell line (provided by Denison MS, University of California) endogenously express full-length ER-alpha and is stably transfected with a plasmid containing four estrogen responsive elements (ERE) upstream of a luciferase reporter gene. The current screening for identification of ER-alpha inhibitors against Tox21 compound libraries used lower concentration (0.1 nM) of 17beta-Estradiol as a stimulator.
Tox21 Assay Protocol Summary:
VM7Luc4E2 cells were cultured in phenol red free assay medium containing 10% charcoal stripped FBS for 5 days prior to the assay. The cells were dispensed at 4,000 cells/well in 4 uL of assay medium into white wall/solid-bottom 1536-well plates (Corning Life Sciences, Corning, NY) using a Multidrop Combi (ThermoFisher Scientific, Waltham, MA) dispenser. After the assay plates were incubated at 37C and 5% CO2 for 24 hr, 23 nL of compounds dissolved in DMSO, positive controls or DMSO only was transferred to the assay plates by a Pintool station (Kalypsys, San Diego, CA). The transfer of compounds was followed by the addition of 1 uL of 0.1 nM (final concentration) agonist (17beta-Estradiol)/assay medium using a Flying Reagent Dispenser (FRD, Aurora Discovery, San Diego, CA). The plates were incubated at 37C and 5% CO2 for 22 hr. For luciferase reporter gene assay, 4 uL of ONE-Glo reagent (Promega Corporation, Madison, WI) was added to each well using the FRD and after 30 min incubation at room temperature luminescence intensity was measured using ViewLux plate reader (PerkinElmer, Shelton, CT).
`O=C1CCCCCCCCCCC1` was tested, and the Potency was “inactive”.
For `NC(N)=S`, the Potency was “inactive”.
In the case of `N#CCC(=O)O`, the Potency is reported as “inactive”.
`COCN(COC)c1nc(N(COC)COC)nc(N(COC)COC)n1` was tested, and the Potency was “inactive”.
For `NC(=O)NC(N)=O`, the Potency was “inactive”.
With `CN=C(NC#N)NCCSCc1nc[nH]c1C` the Potency was “inactive”.
In the case of `Nc1cccc(N)n1`, the Potency is reported as “inactive”.
In the case of `Oc1ccc(Cc2ccccc2O)cc1`, the Potency is reported as “inactive”.
In the case of `OCC(O)CS` (stereo not given), the Potency is reported as “inactive”.
With `N[C@@H](Cc1cc(I)c(Oc2ccc(O)c(I)c2)c(I)c1)C(=O)O` the Potency was “inactive”.
`Cc1ccc(Cl)cc1` was tested, and the Potency was “inactive”.
`CCOC(=O)c1ccc(O)cc1` was tested, and the Potency was “inactive”.
In the case of `O=C(Cl)c1ccc(C(=O)Cl)cc1`, the Potency is reported as “inactive”.
For `Cc1ccncc1`, the Potency was “inactive”.
`O=C(c1ccccc1)c1ccc(O)c(O)c1O` was tested, and the Potency was “inactive”.
For `Cc1ccccc1Cl`, the Potency was “inactive”.
With `CCCCCCCC(=O)O` the Potency was “inactive”.
`COc1ccc(N)c(OC)c1` was tested, and the Potency was “inactive”.
With `Cc1ccc(C(C)C)cc1` the Potency was “inactive”.
With `Cc1cc(C)c(O)c(C)c1` the Potency was “inactive”.
For `CC(=O)c1nccs1`, the Potency was “inactive”.
With `OB(O)O` the Potency was “inactive”.
In the case of `CCCCCCCCO`, the Potency is reported as “inactive”.
In the case of `Nc1cccc(C(F)(F)F)c1`, the Potency is reported as “inactive”.
For `CCc1cccc(O)c1`, the Potency was “inactive”.
In the case of `COc1c(Cl)ccc(Cl)c1C(=O)O`, the Potency is reported as “inactive”.
With `C=CC(C)(C)C` the Potency was “inactive”.
In the case of `CC(C)(CO)CO`, the Potency is reported as “inactive”.
For `Cc1cc(C)cc(O)c1`, the Potency was “inactive”.
In the case of `CCCCCCCCCCCCCC(=O)O`, the Potency is reported as “inactive”.
`CC(O)CNCC(C)O` (stereo not given) was tested, and the Potency was “inactive”.
For `O=C(O)C1=NN(c2ccc(S(=O)(=O)O)cc2)C(=O)C1`, the Potency was “inactive”.
For `COc1ccc([C@@H]2CC(=O)c3c(O)cc(O[C@@H]4O[C@H](CO[C@@H]5O[C@@H](C)[C@H](O)[C@@H](O)[C@H]5O)[C@@H](O)[C@H](O)[C@H]4O)cc3O2)cc1OC`, the Potency was “inactive”.
`CC(=O)Nc1ccc(CC(=O)O)cc1` was tested, and the Potency was “inactive”.
`CCCCCCCCC(=O)O` was tested, and the Potency was “inactive”.
In the case of `CN1CCCC1=O`, the Potency is reported as “inactive”.
In the case of `CC(=O)OC(C)(C)C1CC=C(C)CC1` (stereo not given), the Potency is reported as “inactive”.
In the case of `COc1c2ccoc2cc2oc(=O)ccc12`, the Potency is reported as “inactive”.
For `Cc1ccccc1C=O`, the Potency was “inactive”.
In the case of `CC(=O)CC(=O)N(C)C`, the Potency is reported as “inactive”.
